# Active and inactive are the calls of the source.
# How the values were obtained:
# Albumin (Bos taurus) = Albumin (Bos taurus) (UniProt P02769); assay: compounds binding labelled BSA control protein – biochemical, small-molecule microarray, Alexa647 label, 635/667 nm fluorescence, artefact control for SMM control protein annotation, profiling panel (AID 1118); conditions: BSA-A647 binding, fluorescence 635 nm, higher = more signal;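 also: score merges 667 nm emission intensity and signal-to-noise per printed compound spot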
# Chain of Albumin (Bos taurus) (P02769 whole entry, looked up): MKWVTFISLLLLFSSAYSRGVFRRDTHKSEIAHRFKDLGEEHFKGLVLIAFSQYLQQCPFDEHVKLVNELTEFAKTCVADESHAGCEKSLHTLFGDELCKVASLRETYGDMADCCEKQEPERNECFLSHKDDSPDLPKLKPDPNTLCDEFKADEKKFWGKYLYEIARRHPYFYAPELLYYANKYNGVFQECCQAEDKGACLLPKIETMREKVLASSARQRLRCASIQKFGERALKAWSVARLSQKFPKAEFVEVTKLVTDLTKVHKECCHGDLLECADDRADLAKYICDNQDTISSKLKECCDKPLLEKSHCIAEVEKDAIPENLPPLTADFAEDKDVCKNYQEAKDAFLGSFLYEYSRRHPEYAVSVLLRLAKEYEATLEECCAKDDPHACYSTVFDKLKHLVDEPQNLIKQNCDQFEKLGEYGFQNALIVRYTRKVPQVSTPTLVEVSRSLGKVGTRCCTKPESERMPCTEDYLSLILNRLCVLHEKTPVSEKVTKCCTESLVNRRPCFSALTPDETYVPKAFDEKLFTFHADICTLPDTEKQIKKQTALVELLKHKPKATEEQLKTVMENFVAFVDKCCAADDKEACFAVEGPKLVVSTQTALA
# [1] = probe aXIP binding to arrayed compounds – biochemical, NeuroSMM set, 635/667 nm fluorescence, primary screen (AID 1119); conditions: small-molecule microarray, higher = more signal, called active from +8 up or from −8 down;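 also: probe is the protein aXip251-270 applied at 1 µg/mL to compound-printed slides; binding of probe to printed compounds measured as 667 nm fluorescence plus signal to noise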
# [2] = probe aNOTCH3 binding on compound microarray – biochemical, small-molecule microarray, 635/667 nm fluorescence, primary screen (AID 1120); conditions: higher = more signal;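 also: probe is a biotin-tagged antibody raised against NOTCH3 rather than NOTCH3 protein; score merges spot fluorescence near 667 nm with spot signal to noise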
# [3] = probe aNOTCH2 binding on compound microarray – biochemical, small-molecule microarray, 635/667 nm fluorescence, primary screen (AID 1121); conditions: higher = more signal;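 also: score merges feature fluorescence read at 667 nm with its signal to noise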
# [4] = target: Carbonic anhydrase 2 (Homo sapiens) (UniProt P00918); assay: compounds binding carbonic anhydrase 2 – biochemical, small-molecule microarray, Alexa647-labelled CAII, profiling panel (AID 1122); conditions: CAII-A647 binding fluorescence, higher = more signal
# [5] = COS7 lysate on small-molecule microarray, probe aHis, 635 nm (AID 1123); conditions: COS7 cell lysate, fluorescence, higher = more signal;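 also: z-score combines 667nm fluorescence intensity with signal-to-noise per printed compound spot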
# [6] = probe aLAP1 signal on lysate-treated microarray – cell lysate, small-molecule microarray, COS7 lysate, primary screen (AID 1124); conditions: probe aLAP1, fluorescence, higher = more signal;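 also: lysate comes from COS7 cells expressing LAP1 and is applied at 0.3 µg/mL; score merges spot fluorescence near 667 nm with signal-to-noise over triplicate slides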
# Sam68 (KHDRBS1) = assay: compounds binding KHDRBS1 protein – biochemical, small-molecule microarray, 635 nm fluorescence, primary screen (AID 1125); conditions: higher = more signal;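 also: score merges 667 nm channel intensity with signal to noise over triplicate slides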
# [7] = test system: Chordin-like protein 2 (CHRDL2); assay: compounds binding chordin-like 2 – biochemical, small-molecule microarray, 635 nm fluorescence, primary screen (AID 1126); conditions: fluorescence 635 nm, higher = more signal;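 also: printed compound slides probed with Chrdl2 protein at 4 µg/mL for 1 h at 4 C; score merges 667 nm emission intensity with signal to noise over three replicate slides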
# [8] = target: Concanavalin-A (Canavalia ensiformis) (UniProt P02866); assay: compounds binding concanavalin A lectin – biochemical, small-molecule microarray, Alexa647 label, 635 nm, artefact control for SMM control protein annotation, primary screen (AID 1127); conditions: ConA-A647 binding fluorescence, higher = more signal;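 also: z combines 667 nm emission intensity with signal-to-noise across three replicate slides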
# Chain of Concanavalin-A (Canavalia ensiformis) (P02866 whole entry, looked up): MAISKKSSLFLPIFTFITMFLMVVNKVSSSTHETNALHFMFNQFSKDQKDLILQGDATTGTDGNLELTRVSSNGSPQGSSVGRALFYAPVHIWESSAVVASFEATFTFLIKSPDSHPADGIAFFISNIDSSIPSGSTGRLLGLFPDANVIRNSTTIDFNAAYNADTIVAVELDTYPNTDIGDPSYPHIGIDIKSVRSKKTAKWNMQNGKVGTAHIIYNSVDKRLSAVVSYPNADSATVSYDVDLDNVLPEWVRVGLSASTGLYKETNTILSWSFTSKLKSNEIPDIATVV
# [9] = compounds binding Alexa647 anti-His antibody – biochemical, small-molecule microarray, 635 nm fluorescence, artefact control for SMM control protein annotation, primary screen (AID 1128); conditions: higher = more signal;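 also: score merges feature fluorescence with signal-to-noise for each printed compound spot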
# [10] = test system: Human papillomavirus type 1a E7 protein (residues 1-88); assay: HPV1a E7 small-molecule binders, primary screen, biochemical, small-molecule microarray, residues 1-88, 635 nm (AID 1129); conditions: small-molecule microarray binding, fluorescence 635 nm; higher = more signal
# [11] = target: Focal adhesion kinase 1 (Homo sapiens) (UniProt Q05397); assay: PTK2 protein binding on printed compound slides – biochemical, small-molecule microarray, 635/667 nm fluorescence, BSA, DTT, primary screen (AID 1130); conditions: 635 nm fluorescence, higher = more signal;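 also: composite of spot emission at 667 nm and signal to noise over triplicate slides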
# Chain of Focal adhesion kinase 1 (Homo sapiens) (Q05397 whole entry, looked up): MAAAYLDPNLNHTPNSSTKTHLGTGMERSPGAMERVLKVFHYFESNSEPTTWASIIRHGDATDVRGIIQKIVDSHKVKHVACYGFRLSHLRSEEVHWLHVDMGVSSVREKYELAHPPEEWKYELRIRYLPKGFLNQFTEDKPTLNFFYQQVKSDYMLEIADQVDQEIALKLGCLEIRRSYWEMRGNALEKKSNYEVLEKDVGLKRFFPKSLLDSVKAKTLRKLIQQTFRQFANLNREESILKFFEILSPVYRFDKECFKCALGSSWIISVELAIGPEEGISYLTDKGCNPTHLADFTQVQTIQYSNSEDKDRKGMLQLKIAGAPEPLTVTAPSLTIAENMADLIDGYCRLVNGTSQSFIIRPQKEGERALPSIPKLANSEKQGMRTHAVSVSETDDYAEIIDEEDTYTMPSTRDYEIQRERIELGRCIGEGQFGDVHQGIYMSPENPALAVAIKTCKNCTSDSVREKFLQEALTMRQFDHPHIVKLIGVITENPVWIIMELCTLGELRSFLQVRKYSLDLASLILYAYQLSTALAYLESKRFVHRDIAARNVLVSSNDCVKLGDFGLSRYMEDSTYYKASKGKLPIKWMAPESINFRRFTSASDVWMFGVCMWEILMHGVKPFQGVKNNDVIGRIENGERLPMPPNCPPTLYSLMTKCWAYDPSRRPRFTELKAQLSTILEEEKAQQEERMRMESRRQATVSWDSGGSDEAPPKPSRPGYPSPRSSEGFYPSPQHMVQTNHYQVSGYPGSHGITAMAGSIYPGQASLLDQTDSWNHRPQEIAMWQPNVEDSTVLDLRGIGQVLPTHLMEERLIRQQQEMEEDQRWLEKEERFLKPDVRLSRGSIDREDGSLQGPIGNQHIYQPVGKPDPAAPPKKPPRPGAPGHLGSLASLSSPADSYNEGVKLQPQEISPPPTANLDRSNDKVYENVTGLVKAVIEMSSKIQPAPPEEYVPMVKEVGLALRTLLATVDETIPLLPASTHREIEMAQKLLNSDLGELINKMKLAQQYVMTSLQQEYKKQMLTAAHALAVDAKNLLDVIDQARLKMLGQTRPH
# [12] = test system: Fibrinogen (Alexa647-labelled); assay: Alexa647-fibrinogen binding to printed small molecules – biochemical, small-molecule microarray, 635/667 nm fluorescence, artefact control for SMM control-protein annotation, profiling panel (AID 1131); conditions: fibrinogen-A647 binding fluorescence, higher = more signal;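 also: z-score merges 667 nm fluorescence with per-spot signal-to-noise over triplicate slides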
# [13] = target: Follistatin (Homo sapiens) (UniProt P19883); assay: FST protein binding to printed compounds – biochemical, small-molecule microarray, 635/667 nm fluorescence, primary screen (AID 1132); conditions: 635 nm fluorescence, higher = more signal
# Chain of Follistatin (Homo sapiens) (P19883 whole entry, looked up): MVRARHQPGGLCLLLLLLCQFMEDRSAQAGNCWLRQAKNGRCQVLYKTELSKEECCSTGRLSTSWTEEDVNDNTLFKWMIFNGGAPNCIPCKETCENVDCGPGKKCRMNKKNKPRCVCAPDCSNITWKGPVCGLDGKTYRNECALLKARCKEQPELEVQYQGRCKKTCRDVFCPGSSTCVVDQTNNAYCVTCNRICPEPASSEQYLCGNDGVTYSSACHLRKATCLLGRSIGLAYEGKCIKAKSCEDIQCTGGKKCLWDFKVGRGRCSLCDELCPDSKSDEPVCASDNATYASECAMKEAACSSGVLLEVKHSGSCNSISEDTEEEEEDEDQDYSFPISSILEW
# [14] = target: Fibroblast growth factor 2 (Homo sapiens) (UniProt P09038); assay: basic fibroblast growth factor binding to printed compounds – biochemical, small-molecule microarray, 635/667 nm fluorescence, primary screen (AID 1133); conditions: FGF2, fluorescence 635/667, higher = more signal
# Chain of Fibroblast growth factor 2 (Homo sapiens) (P09038 whole entry, looked up): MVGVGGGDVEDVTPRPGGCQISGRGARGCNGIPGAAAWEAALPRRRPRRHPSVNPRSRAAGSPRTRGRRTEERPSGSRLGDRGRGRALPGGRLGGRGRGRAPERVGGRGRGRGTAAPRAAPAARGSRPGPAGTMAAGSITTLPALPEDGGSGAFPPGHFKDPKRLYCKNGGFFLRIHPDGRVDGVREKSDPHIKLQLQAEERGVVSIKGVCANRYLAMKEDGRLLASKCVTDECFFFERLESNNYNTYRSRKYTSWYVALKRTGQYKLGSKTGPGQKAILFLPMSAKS
# [15] = JC-1 mitochondrial potential readout, lung cancer cells – cell-based, A549, JC-1 fluorescence, basal, 24 h, 100 nL, profiling panel (AID 1138); conditions: higher = more signal;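 also: A549 lung adenocarcinoma cells under basal conditions with no added stimulus; test concentration not given here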
# Lefty1 = Lefty1 protein binding to printed compounds – biochemical, small-molecule microarray, 635/667 nm fluorescence, primary screen (AID 1139); conditions: fluorescence 635/667, higher = more signal
# [16] = test system: wheat germ agglutinin (Triticum aestivum), Alexa647-labelled; assay: Alexa647-WGA lectin binding to printed small molecules – biochemical, small-molecule microarray, 635/667 nm fluorescence, artefact control for SMM control-protein annotation, profiling panel (AID 1140); conditions: WGA-A647 binding, 635 nm fluorescence, higher = more signal;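 also: score merges 667 nm feature emission with signal to noise over triplicate slides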
# [17] = target: Luciferin 4-monooxygenase (Photinus pyralis) (UniProt P08659); assay: inhibition of purified Photinus pyralis luciferase – biochemical, luminescence, purified enzyme, 2006 set, primary screen (AID 1141); conditions: purified firefly luciferase, SteadyGlo luminescence, 30 min; higher = more signal, called active from +8 up or from −8 down;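 also: cell-free assay with purified firefly luciferase at 100 ng per well in PBS; test concentration not given here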
# Chain of Luciferin 4-monooxygenase (Photinus pyralis) (P08659 whole entry, looked up): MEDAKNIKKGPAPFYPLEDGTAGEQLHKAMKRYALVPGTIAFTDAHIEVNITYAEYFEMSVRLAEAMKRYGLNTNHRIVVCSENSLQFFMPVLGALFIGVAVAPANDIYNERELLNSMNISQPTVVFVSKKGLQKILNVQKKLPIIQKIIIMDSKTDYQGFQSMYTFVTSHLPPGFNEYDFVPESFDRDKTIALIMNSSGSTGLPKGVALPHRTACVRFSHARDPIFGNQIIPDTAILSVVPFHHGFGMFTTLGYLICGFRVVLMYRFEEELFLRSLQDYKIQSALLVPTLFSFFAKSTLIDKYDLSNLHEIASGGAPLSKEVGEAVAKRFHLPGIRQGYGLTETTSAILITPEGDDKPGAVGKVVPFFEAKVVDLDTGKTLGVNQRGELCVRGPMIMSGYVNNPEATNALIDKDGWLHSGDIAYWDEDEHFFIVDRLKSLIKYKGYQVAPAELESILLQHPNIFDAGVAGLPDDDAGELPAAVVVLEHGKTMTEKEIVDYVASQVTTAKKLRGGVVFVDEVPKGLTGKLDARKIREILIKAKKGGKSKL
Structure (SMILES),composite z-score (Albumin (Bos taurus)),composite Z-score [1],composite z-score [2],composite z-score [3],composite z-score [4],composite z-score [5],composite z-score [6],composite z-score (Sam68 (KHDRBS1)),composite z-score [7],composite z-score [8],composite z-score [9],composite z-score [10],composite z-score [11],composite z-score [12],composite z-score [13],composite z-score [14],z-score [15],composite z-score (Lefty1),composite z-score [16],z-score [17]
CC(C)CCC[C@@H](C)[C@H]1CC[C@@]2(C)C3=C(CC[C@]12C)[C@@]1(C)CC[C@H](OC(=O)c2ccc(Br)cc2)C(C)(C)C1CC3 (stereo not given in full),-0.0217,-0.174 (inactive),0.173,-0.117,0.108,-0.28,0.432,0.28,0.498,0.291,-0.242,0.595,-0.172,0.487,0.485,0.508,0.367,0.573,0.538,-1.28 (inactive)
CN(C)C(=O)[C@]1(CCC(=O)OC(C)(C)C)N=C(c2ccc(OCCCO)cc2)O[C@@H]1c1ccccc1,0.383,0.666 (inactive),0.116,-0.0308,0.469,3.06,0.264,0.374,-0.792,0.34,2.57,1.27,0.712,0.97,0.562,0.399,1.58,-0.781,0.448,-1.41 (inactive)
CO[C@H]1O[C@H](CO)[C@@H](OC(=O)Nc2ccc(Oc3ccccc3)cc2)[C@H](OC(=O)Nc2ccccc2-c2ccccc2)[C@@H]1OC(=O)Nc1ccccc1-c1ccccc1,0.814,-0.098 (inactive),0.182,0.247,0.482,2.31,1.09,1.32,-0.139,1.14,0.818,1.07,0.263,0.964,0.595,0.295,-0.426,0.841,0.773,-0.69 (inactive)
COc1ccc(C(O)C2C=CC3C(=O)N(Cc4ccccc4)C(=O)C3N2n2cnnc2)c2ccccc12 (stereo not given),0.626,0.624 (inactive),-0.0238,-0.125,0.783,1.65,0.686,1.01,-2.13,0.388,0.727,0.782,1.77,1.01,0.421,-1.54,-1.08,0.635,0.0261,1.01 (inactive)
CN(C)CCCNC(=O)[C@@]1(C)c2ccccc2C(=O)N(Cc2cc(C(F)(F)F)cc(C(F)(F)F)c2)[C@H]1c1ccc(CO)cc1,0.193,0.222 (inactive),-0.0984,-0.0341,0.485,0.155,0.0017,-0.546,-1.03,-1.04,-0.216,-0.446,-0.24,-2.28,-0.775,-0.762,-0.0872,-1.03,-0.973,0.386 (inactive)
COC(=O)Cn1c(C(=O)N2CCCC2)cc2c1C[C@H]1CN(C(=O)c3ccccc3)[C@@](Cc3ccc(F)cc3)(C(=O)OC)[C@@H]21,0.827,-0.14 (inactive),-0.0888,-0.036,0.885,0.965,0.0395,-1.17,-0.451,-0.432,0.712,-0.25,0.386,-0.288,0.237,-0.438,1.39,-0.3,0.647,1.22 (inactive)
CC=CC(O)C1C=CC2C(=O)N(C)C(=O)C2N1N1CCCCC1 (stereo not given),1.01,0.298 (inactive),0.16,0.0701,0.783,2.48,0.466,1.27,-0.0061,0.915,0.523,1.19,0.518,0.714,1.08,-0.0299,-0.138,0.446,0.864,-0.451 (inactive)
C=CCNC(=O)[C@@H]1[C@H]2C(=O)O[C@H](c3ccccc3)[C@H](c3ccccc3)N2[C@H](c2ccc(OCCO)cc2)[C@@]12C(=O)N(C(=O)OCCOC)c1ccc(C#CC3=CCCCC3)cc12,0.498,0.223 (inactive),0.144,-0.0832,0.621,0.634,0.923,1.3,0.606,1.15,0.864,1.23,0.677,0.871,1.31,0.985,-1.03,1.05,0.522,-1.25 (inactive)
Cc1ccc(S[C@]2(C(=O)NC(C)C)CC(=O)N(Cc3ccccc3C(F)(F)F)[C@@H]2c2ccc(CO)cc2I)cc1,0.671,0.0903 (inactive),-0.236,-0.128,0.344,0.352,-0.0811,0.0747,-1.35,-0.03,1.15,-0.0732,0.955,-0.515,0.0697,-0.848,-0.279,-1.03,-0.229,1.35 (inactive)
C[C@@H]1ON(c2ccc(C(=O)OC(C)(C)C)cc2)[C@H](c2ccc(Br)cc2)[C@H]1C(=O)N1C(=O)OC[C@H]1Cc1ccccc1,0.778,-0.359 (inactive),0.0773,-0.0984,0.235,1.86,0.0865,1.28,0.491,1.08,0.405,1.05,-0.204,0.97,0.7,0.734,1.59,0.822,0.377,-0.874 (inactive)
COCCOC(=O)N1C(=O)[C@@]2(c3cc(C#CC4(O)CCCCCC4)ccc31)[C@H](c1ccccc1OCCO)N1[C@H](c3ccccc3)[C@H](c3ccccc3)OC(=O)[C@H]1[C@@H]2C(N)=O,-0.205,-0.02 (inactive),0.0282,-0.0942,0.378,0.994,-0.394,1.31,0.476,1.15,1.47,1.18,0.639,0.872,1.41,1.51,-1.68,1.56,1.02,-0.927 (inactive)

# From PubChem BioAssay
